Some structures have more than one record in an assay (separate samples or runs), and their calls can disagree. Activity calls are given as the source filed them. The calls were made as follows: active = hit-call score of the fitted dose curve at least 0.9, where 1 is the maximum; inactive = score below 0.9.

Read-out in the assay: Monocyte Chemoattractant Protein-1 (MCP1), CCL2 (gene 6347)
In words: BSK_hDFCGF_MCP1: BioMAP Diversity Plus: hDFCGF Assay for Monocyte Chemoattractant Protein-1 (MCP1) Biomarker Activity (AID 2284285). To be noted: primary human foreskin fibroblasts. As for the experimental part:
BSK_hDFCGF is a cell-based, multiplexed-readout assay that uses foreskin fibroblast, a human skin primary cell, with measurements taken at 24 hours after chemical dosing in a 96-well plate.BSK_hDFCGF_MCP1 is an assay component measured in the BSK_hDFCGF assay. It measures MCP-1 antibody related to regulation of gene expression using ELISA technology.Data from the assay component BSK_hDFCGF_MCP1 was analyzed at the endpoint, BSK_hDFCGF_MCP1, in the positive analysis fitting direction relative to DMSO as the negative control and baseline of activity. Using a type of binding reporter, gain or loss-of-signal activity can be used to understand protein changes. To generalize the intended target to other relatable targets, this assay endpoint is annotated to the 'cytokine' intended target family, where the subfamily is 'chemotactic factor'.
The levels of cell surface (or secreted, indicated by the prefix "s") biomarker endpoints were measured by ELISA. Overt cytotoxicity to cells in confluent adherent cultures (all systems other than the BT system) was assessed by measuring total protein levels using sulforhodamine B (SRB) staining in parallel cultures at the time of biomarker measurements, indicated as SRB endpoints. For proliferation assays for adherent cell types, individual cell types are cultured at sub-confluence and relative cell numbers quantified by SRB staining at time points optimized for each system (48 h: 3C and CASM3C systems; 72 h: BT and HDF3CGF systems; 96 h: SAg system). SRB was performed by staining cells with 0.1% SRB after fixation with 10% TCA and reading wells at 560 nm.Viability and proliferation of PBMC (T cells) was quantified by Alamar Blue reduction for the SAg and BT systems. For PBMC viability (referred to as PBMC Cytotoxicity within the assay endpoint names), cells were plated (75,000/well in a 96-well plate) and then chemical samples added for 1 h before addition of activators, SEB and TSST-1 (20 ng/mL final concentration each). Cells were incubated for 90 h. Then, Alamar Blue (20 uL/well) (Invitrogen, Cat DAL1100) was added for 6 h, and the plates were read with a fluorescence microplate reader at 546/580 nm (excitation/emission). For PBMC proliferation, cells were plated and activated as above but incubated for only 16 h prior to addition of Alamar Blue. Plates were read after 6 h.
In the case of `FC(F)(F)COC(OCC(F)(F)F)OCC(F)(F)F`, the outcome was inactive.

In the case of `FC(F)=C(F)C(F)(F)C(F)(F)C(F)(F)C(F)(F)C(F)(F)C(F)(F)F`, the outcome was inactive. For the compound `O=C(Cl)C(F)(F)C(F)(F)C(F)(F)C(=O)Cl`, the result was inactive. Still for that read-out and setting: the value for `OC(O)(C(F)C(O)(O)C(F)(F)F)C(F)(F)F` was “inactive”; that for `OCCC(F)(F)C(F)(F)C(F)(F)C(F)(F)F` was “inactive”.

Consider `O=S(=O)(O)CCC(F)(F)C(F)(F)C(F)(F)C(F)(F)C(F)(F)C(F)(F)F`, for which the outcome was inactive. Broadly, the AC50 is the concentration at which the activity in the assay is half-maximal. With `FC(F)(F)C(F)(F)C(F)(F)C(F)(F)C(F)(F)C(F)(F)I`, the result was inactive and the AC50 was 28.2 µM (active). Turning to `FC(F)C(F)(F)COCC1CO1` (stereo unspecified), the outcome was inactive.

As for `NCC(F)(F)C(F)(F)C(F)(F)C(F)(F)F`, the outcome was inactive.

Take `C[Si](C)(C)C(F)(F)C(F)(F)C(F)(F)F`: the result was inactive.

The record behind these values is PubChem BioAssay (EPA / NIEHS).
